Records with an inconclusive call do not appear. Active and inactive are the calls of the source. Calls come from the whole dose curve; as a rule, active = well fitted curve in the direction sought with a large enough effect; inconclusive = small, poorly fitted or top-dose-only effect, or another doubt; inactive = no such curve, though single readings can be large; an effect the other way counts as inactive or inconclusive.
Columns and labels:
[1] = molecular target: DNA repair nuclease/redox regulator APEX1 (Homo sapiens) (UniProt P27695); assay: qHTS Validation Assay for Inhibitors of the Human Apurinic/apyrimidinic Endonuclease 1 (APE1) (AID 1705; note: potency is the fitted concentration of half-maximal effect); conditions: purified APE1 endonuclease activity, fluorescence, titration; series mostly up to 57.1 µM
Procedure, shortened: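 qHTS, 1536-well. APE1 + cpd 15 min RT → 50 nM TAMRA/BHQ-2 THF-abasic dsDNA substrate → kinetic fluorescence, 3 reads/60 s; delta(read3−read1) = reaction progress. No-enzyme buffer = negative control.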

[2] = Counterscreen for APE1 Inhibitors: Fluorescent Dye Displacement Validation Assay (AID 1707); conditions: fluorescent dye displacement from DNA; series mostly up to 57.1 µM
Procedure, shortened: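 Loss of Thiazole Orange fluorescence marks promiscuous DNA binders. The dye (250 nM) is mixed with 50 nM abasic-site dsDNA in pH7.5 Tris buffer containing MgCl2, then compounds are added and emission is read once.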

[3] = molecular target: Endonuclease 4 (Escherichia coli (strain K12)) (UniProt P0A6C1); assay: Counterscreen for APE1 Inhibitors: qHTS Validation Assay for Inhibitors of Endonuclease IV (AID 1708); note: potency is the fitted concentration of half-maximal effect; conditions: E. coli endonuclease IV, DNA cleavage fluorescence; series mostly up to 57.1 µM
Procedure, shortened: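 Measured as reaction progress, the fluorescence gain between first and third kinetic reads after adding 50 nM TAMRA/BHQ-2 THF duplex to 2 nM enzyme preincubated 15 min with compound; 2 mM MgCl2, pH 7.5.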

[4] = qHTS for differential inhibitors of proliferation of Plasmodium falciparum line 7G8 (AID 1815); conditions: Plasmodium falciparum 7G8 proliferation inhibition; series mostly up to 28.7 µM;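 note: parasite growth measured after three days of incubation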; note: potency is the fitted concentration of half-maximal effect
[5] = qHTS for differential inhibitors of proliferation of Plasmodium falciparum line GB4 (AID 1816); conditions: Potency: Plasmodium falciparum GB4 proliferation inhibition; series mostly up to 28.7 µM;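 note: parasite growth measured after 72 h incubation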; note: potency is the fitted concentration of half-maximal effect
[6] = qHTS for differential inhibitors of proliferation of Plasmodium falciparum line 3D7 (AID 1876); note: potency is the fitted concentration of half-maximal effect; conditions: P. falciparum 3D7 proliferation inhibition; series mostly up to 28.7 µM
[7] = qHTS for differential inhibitors of proliferation of Plasmodium falciparum line Dd2 (AID 1882); conditions: Potency: Plasmodium falciparum Dd2 proliferation inhibition; series mostly up to 28.7 µM; note: nearly all actives have a fitted effect of over 65% in size; note: potency is the fitted concentration of half-maximal effect
Procedure, shortened: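 RBC culture, 0.3% parasitemia / 2.5% Hct final; cpd added by pin tool in DMSO; 72 h, 37 C, 5% CO2; lysis buffer + SYBR Green I, o/n RT dark; FI 485/535; norm. to artemisinin 0.29 uM and DMSO.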

[8] = qHTS for differential inhibitors of proliferation of Plasmodium falciparum line W2 (AID 1883); conditions: Potency: Plasmodium falciparum W2 proliferation inhibition; series mostly up to 28.7 µM;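 note: parasites grown with compound for 72 h before lysis and staining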; note: potency is the fitted concentration of half-maximal effect
[9] = qHTS for differential inhibitors of proliferation of Plasmodium falciparum line HB3 (AID 1886); conditions: Potency: Plasmodium falciparum HB3 proliferation inhibition; series mostly up to 28.7 µM;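 note: parasites grown with compound for 72 h before SYBR Green readout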; note: potency is the fitted concentration of half-maximal effect
[10] = qHTS for differential inhibitors of proliferation of Plasmodium falciparum line D10 (AID 1877); conditions: series mostly up to 28.7 µM;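 note: parasites grown with compound for 72 h before DNA staining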; note: potency is the fitted concentration of half-maximal effect

Measured: Potency

DNA repair nuclease/redox regulator APEX1 (Homo sapiens), sequence (P27695 whole entry, looked up): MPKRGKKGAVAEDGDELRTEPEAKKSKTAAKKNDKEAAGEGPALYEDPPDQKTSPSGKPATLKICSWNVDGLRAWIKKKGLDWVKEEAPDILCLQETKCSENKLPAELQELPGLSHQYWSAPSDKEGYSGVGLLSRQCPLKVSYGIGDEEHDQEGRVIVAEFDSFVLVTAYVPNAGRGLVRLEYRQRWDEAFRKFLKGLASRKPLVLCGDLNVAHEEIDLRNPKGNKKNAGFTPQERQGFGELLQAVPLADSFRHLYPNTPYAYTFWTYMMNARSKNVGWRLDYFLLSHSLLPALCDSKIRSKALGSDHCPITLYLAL

CC(C(O)c1ccc(O)cc1)N1CCC(Cc2ccccc2)CC1 (stereo unspecified)
inactive: [1] | [2] | [3]
active: [4] 7.08 µM | [5] 3.98 µM | [6] 4.47 µM | [7] 10 µM | [8] 2.82 µM | [9] 5.01 µM

NC1CCN(c2cccc(Cl)n2)CC1
active: [5] 12.6 µM | [8] 5.62 µM
not listed: [2] | [7]
inactive: all other assays above

C#CCN(C)Cc1ccccc1
not listed: [2] | [8]
inactive: all other assays above

C[C@](N)(Cc1ccc(O)cc1)C(=O)O
not listed: [2]
inactive: all other assays above

CC1=C(CC(=O)O)c2cc(F)ccc2/C1=C\c1ccc(S(C)=O)cc1 (stereo unspecified)
not listed: [2] | [8]
inactive: all other assays above

CC(CN1c2ccccc2Sc2ccccc21)N(C)C (stereo unspecified)
inactive: [1] | [3]
active: [4] 7.08 µM | [5] 6.31 µM | [6] 14.1 µM | [10] 14.1 µM | [7] 5.01 µM | [8] 2.24 µM | [9] 11.2 µM

CCN(CC)CCOC(=O)C1(C2CCCCC2)CCCCC1
inactive: [1] | [3]
active: [4] 8.91 µM | [5] 14.1 µM | [10] 15.8 µM | [7] 5.01 µM | [8] 5.62 µM | [9] 12.6 µM

CN(C)CCC=C1c2ccccc2CCc2ccccc21
inactive: [1]

CCN(CC)CCNC(=O)c1cc(Cl)c(N)cc1OC
not listed: [2] | [8]
inactive: all other assays above

CCN(CC)CCCC(C)Nc1c2ccc(Cl)cc2nc2ccc(OC)cc12 (stereo unspecified)
active: [1] 15.8 µM | [3] 12.6 µM | [4] 0.178 µM | [5] 0.0891 µM | [6] 0.1 µM | [10] 0.0891 µM | [7] 0.126 µM | [8] 0.0891 µM | [9] 0.0891 µM

OCCN1CCN(CCCN2c3ccccc3Sc3ccc(Cl)cc32)CC1
inactive: [1] | [2]
active: [4] 3.55 µM | [5] 4.47 µM | [6] 2.82 µM | [10] 8.91 µM | [7] 7.94 µM | [8] 2.51 µM | [9] 5.01 µM

CN(C)CCCN1c2ccccc2CCc2ccccc21
inactive: [1]

CC(C)(C)c1onc(OCP(=O)(O)O)c1CC(N)C(=O)O (stereo unspecified)
not listed: [2] | [8]
inactive: all other assays above

C=Cc1c(C)c2cc3[nH]c(cc4nc(cc5nc(cc1[nH]2)C(C)=C5CCC(=O)O)C(CCC(=O)O)=C4C)c(C)c3C=C
active: [1] 5.01 µM
not listed: [2]
inactive: all other assays above

CC1=C(/C=C/C(C)=C/C=C/C(C)=C/C(=O)O)C(C)(C)CCC1
inactive: [1] | [3] | [6] | [10]
active: [4] 14.1 µM | [8] 14.1 µM

OCc1cc(C(O)CNCCCCCCOCCCCc2ccccc2)ccc1O (stereo unspecified)
inactive: [1] | [3]
active: [4] 8.91 µM | [5] 8.91 µM | [6] 8.91 µM | [10] 12.6 µM | [8] 7.08 µM | [9] 10 µM

C[C@H]1O[C@@H](n2cc(F)c(=O)[nH]c2=O)[C@H](O)[C@@H]1O
not listed: [2]
inactive: all other assays above

CC(=O)OCC(=O)[C@@]1(O)CC[C@H]2[C@@H]3CCC4=CC(=O)CC[C@]4(C)[C@H]3C(=O)C[C@@]21C
not listed: [2] | [8]
inactive: all other assays above

CN(C)CC[C@@H](c1ccc(Cl)cc1)c1ccccn1
active: [4] 2.51 µM | [7] 3.98 µM | [8] 1 µM
not listed: [2] | [5]
inactive: all other assays above

CC(C)NC[C@H](O)c1ccc(O)c(O)c1
inactive: [1] | [3] | [4] | [5] | [6] | [7]

Nc1cc(=O)[nH]c(N)n1
not listed: [2]
inactive: all other assays above

CNC(=O)Oc1ccc2c(c1)[C@]1(C)CCN(C)[C@@H]1N2C
inactive: [1] | [3]

CSc1ccc2c(c1)C(N1CCN(C)CC1)Cc1ccccc1S2 (stereo unspecified)
active: [4] 6.31 µM | [5] 11.2 µM | [6] 8.91 µM | [10] 12.6 µM | [7] 8.91 µM | [8] 4.47 µM | [9] 10 µM
inactive: [1]

CN(C)CCOC(C)(c1ccccc1)c1ccccn1 (stereo unspecified)
inactive: [1] | [3] | [9]
active: [5] 6.31 µM | [7] 10 µM | [8] 3.55 µM

CN1CCN(C2Cc3ccccc3Sc3ccc(Cl)cc32)CC1 (stereo unspecified)
inactive: [1]
active: [4] 6.31 µM | [5] 11.2 µM | [6] 10 µM | [8] 5.01 µM | [9] 10 µM

CNCCCC1c2ccccc2C=Cc2ccccc21
inactive: [1]
active: [4] 5.62 µM | [5] 10 µM | [6] 10 µM | [10] 14.1 µM | [8] 4.47 µM | [9] 11.2 µM

CNCC(O)c1ccc(O)c(O)c1 (stereo unspecified)
active: [8] 14.1 µM
inactive: [1] | [3] | [7]

C[C@]12CC[C@@H]3c4ccc(O)cc4CC[C@H]3[C@@H]1CCC2=O
inactive: [1]
active: [4] 3.98 µM | [8] 11.2 µM

CN(C)CCCN1c2ccccc2Sc2ccc(Cl)cc21
active: [4] 4.47 µM | [5] 11.2 µM | [6] 4.47 µM | [10] 12.6 µM | [7] 12.6 µM | [8] 3.55 µM | [9] 8.91 µM
inactive: [1]

Cc1cc(N)c2ccccc2[n+]1CCCCCCCCCC[n+]1c(C)cc(N)c2ccccc21
active: [5] 0.251 µM | [6] 0.0501 µM | [10] 0.112 µM | [7] 2.24 µM | [9] 0.126 µM

CSc1ccc2c(c1)N(CCC1CCCCN1C)c1ccccc1S2 (stereo unspecified)
active: [4] 4.47 µM | [5] 3.98 µM | [6] 8.91 µM | [10] 12.6 µM | [7] 12.6 µM | [8] 5.01 µM | [9] 8.91 µM
inactive: [1]

CC(CN(C)C)CN1c2ccccc2CCc2ccccc21 (stereo unspecified)
active: [4] 8.91 µM | [5] 5.62 µM | [6] 8.91 µM | [10] 11.2 µM | [8] 6.31 µM | [9] 11.2 µM
inactive: [1]

COC(=O)C1=C(C)NC(C)=C(C(=O)OC)C1c1ccccc1[N+](=O)[O-]
inactive: [1] | [3] | [7]

O=C1N=C(O)CN1/N=C/c1ccc(-c2ccc([N+](=O)[O-])cc2)o1
active: [6] 11.2 µM | [8] 7.08 µM
inactive: [1] | [3] | [7]

N=c1c[n+](N2CCOCC2)[n-]o1
inactive: [3] | [4] | [5] | [10] | [7] | [9]

CC[C@H]1CN2CCc3cc(OC)c(OC)cc3[C@@H]2C[C@@H]1C[C@H]1NCCc2cc(OC)c(OC)cc21
inactive: [3]

CC(C)C(=O)c1c(C(C)C)nn2ccccc12
inactive: [1] | [3] | [5] | [10] | [7]

CC1=C(CC(=O)O)c2cc(F)ccc2/C1=C\c1ccc(S(C)(=O)=O)cc1
inactive: [1] | [3] | [5] | [6] | [10] | [7]

COc1ccc(Cl)cc1C(=O)NCCc1ccc(S(=O)(=O)NC(=O)NC2CCCCC2)cc1
not listed: [2] | [4] | [8]
inactive: all other assays above

CCCn1cnc2c1c(=O)n(CCCCC(C)=O)c(=O)n2C
active: [8] 12.6 µM
inactive: [1] | [3] | [7]

NC(N)=NCCC[C@H](N)C(=O)O
not listed: [1] | [2]
inactive: all other assays above

NC(=O)c1ncn([C@@H]2O[C@H](CO)[C@@H](O)[C@H]2O)n1
inactive: [1] | [3] | [10] | [7] | [9]

CC(C)(C(=O)O)c1ccc(C(O)CCCN2CCC(C(O)(c3ccccc3)c3ccccc3)CC2)cc1 (stereo unspecified)
not listed: [1] | [2] | [8]
inactive: all other assays above

CNCCC(Oc1ccc(C(F)(F)F)cc1)c1ccccc1 (stereo unspecified)
inactive: [3]

CCCCCCCCCCCCCCCC(=O)NCCO
inactive: [1] | [3] | [10] | [7]
active: [6] 12.6 µM | [8] 3.16 µM

Source: PubChem BioAssay (NCATS)
